Columns and labels:
Test in all cases: PBM binding z-score (relative to random genomic background probes); higher = stronger binding; sequences stand for … in GC…GCGATTGACAGCGTAGAATGAAGG
[1] = tested on: RARb homodimer (NR concentration 270 nM)
Outline: (§1)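 Custom Agilent 4×180K protein-binding microarrays carried double-stranded probes, each with a 34-nt variable region. These regions held direct-repeat seeds, single-nucleotide variants, half-site ablations and random human genomic background sequences. Ligand-free nuclear receptor dimers were incubated on the arrays for 1 h, antibodies against each partner (one per run) detected binding, and scanned fluorescence was regression-normalized. Binding z-scores take the random background probes as reference.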

[2] = tested on: RARg:RXRa (NR concentration 270 nM, RXRa partner concentration 90 nM)
Outline: as §1

[3] = tested on: RARg homodimer (NR concentration 270 nM)
Outline: as §1

[4] = tested on: RXRa DBDmut IVT, anti-RXR (DBD mutation: RXRa K156A/R161A, NR concentration 90 nM)
Outline: as §1

[5] = tested on: RXRa homodimer (NR concentration 180 nM)
Outline: as §1

[6] = tested on: THRa:RXRa (NR concentration 90 nM, RXRa partner concentration 90 nM)
Outline: as §1

[7] = tested on: THRa homodimer (NR concentration 90 nM)
Outline: as §1

[8] = tested on: VDR homodimer (NR concentration 270 nM)
Outline: as §1

[9] = tested on: VDR:RXRa (NR concentration 270 nM, RXRa partner concentration 90 nM)
Outline: as §1

Sequence | PBM binding z-score [1] | PBM binding z-score [2] | PBM binding z-score [3] | PBM binding z-score [4] | PBM binding z-score [5] | PBM binding z-score [6] | PBM binding z-score [7] | PBM binding z-score [8] | PBM binding z-score [9]
TCTTGTAGATCAAAGCTTAAGAAAGCCGAAGCCT | -0.931 | -0.422 | -0.665 | 0.503 | -0.173 | -0.444 | -1.01 | -0.74 | 
CCGAGTAGGTGACGAGGGGGCATTCAGTGCGAAT | 1.89 | 2.34 | 2.1 | 1.05 | 1.35 | 3.34 | 0.888 | 3.45 | 
ATATGTAGGTTAGGGTCATTGAGAAAGTAGGGAA | 3.51 | 4.09 | 3.1 | 2.32 | 5.3 | 4.13 | 3.44 | 3.55 | 
CCTTACGGGCCACGAGGTTATAGCACGACGAGCG | 1.17 | 1.33 | 1.07 | -0.516 | 1.28 | 1.25 | 0.458 | 0.543 | 
CGGAGTAGGTTACGAGGGGGCATTCAGTGCGAAT | 2.45 | 3.35 | 2.86 | 2.04 | 2.09 | 3.8 | 0.507 | 3.73 | 
CCGAGTAGGCTACGAGGGGGCATTCAGTGCGAAT | 0.928 | 1.09 | 0.795 | 0.409 | 0.458 | 1.79 | -0.405 | 2.19 | 
CCGAGTAGGTTACGAGGGCGCATTCAGTGCGAAT | 0.436 | 0.647 | 0.287 | -0.122 | 0.655 | 0.838 | -0.711 | 0.0173 | 
CGAACTAGGTGAAAGGACAGTGAAAGGCGACGTA | 1.15 | 0.833 | 1.07 | -0.365 | 0.373 | 0.672 | -0.413 | -0.349 | 
CCTTGCGGGTCACTGACAGGTTATAGCATTTGGA | 2.97 | 5.46 | 4.17 | 1.77 | 4.49 | 2.8 | 0.354 | 0.664 | 
ATATGTAGGTTAGGGTCATTAAGAAAGTAGGGAA | 3.33 | 3.59 | 2.76 | 2.22 | 4.57 | 3.9 | 2.76 | 3.54 | 
CGTCCAAGGTCATAGGAGTTCAGTGAAGACAGAT | 4.79 | 6.25 | 6.57 | 4.22 | 6.23 | 4.71 | 2.7 | 5.97 | 
ATCTCTAGGTAAAGTTCAGCGAAAGATCGATAGA | 2.94 | 2.55 | 2.95 | 1.25 | 1.9 | 1.41 | 0.214 | 1.66 | 
CGTTCAAGGTCATAGGAGGTCAGTGAAGACAGAT | 5.77 | 7.11 | 7.22 | 4.47 | 6.46 | 5.23 | 3.63 | 5.25 | 
CTATGTCGGTTAAGGGGGTCATTCAGTTTGAAAG | 4.04 | 4.91 | 4.15 | 2.98 | 5.04 | 3.9 | 3.17 | 6.54 | 
CGCACTAGGTCAAAGGACAGTGAAAGGCGACGTA | 3.01 | 4.03 | 4.5 | 1.95 | 2.87 | 2.68 | 0.793 | 0.314 | 
ATATGTAGGTTACATCCGAGTCATTCAGGCTATG | 0.405 | 0.915 | 1.04 | 0.858 | 1.04 | 0.785 | 0.511 | 0.236 | 
CTCGAAAGGTCGGTTGAGGTCAGTATACGGATAA | 4.41 | 4.95 | 4.93 | 1.63 | 4.02 | 5.26 | 3.23 | 3.44 | 
TCGAGTAGGTTACGGCGGCATTCAGGGATGAAGA | 0.0882 | 0.396 | 0.134 | -0.00856 | 0.642 |  | -0.386 | -0.475 | -0.251
CAAACTAGGTCAAAGGTCAAAGTAGAGCCAACCA | 5.2 | 8.91 | 7.32 | 2.8 | 10.3 |  | 1.79 | 2.99 | 6.71
GGAACTAGGGCAAAGTTGATAGCATCTGTCGACG | 0.866 | 1.07 | 1.15 | 0.644 | 0.592 | 0.234 | -0.621 | -0.235 | 

Sequence | PBM binding z-score [1] | PBM binding z-score [2] | PBM binding z-score [3] | PBM binding z-score [4] | PBM binding z-score [5] | PBM binding z-score [6] | PBM binding z-score [7] | PBM binding z-score [8] | PBM binding z-score [9]
CAAACTAGGTCAAAGGTCAAAGCCGAGCCAACCA | 5.47 | 8.97 | 7.51 | 2.57 | 10.7 |  | 1.74 | 2.99 | 
GCTCGGAGGACAAGGTCACAGCTTTGTCCGTAGA | 3.72 | 4.76 | 4.75 | 1.17 |  | 3.79 | 3.04 | 1.96 | 3.47
CCTACTGGGCGACGAAAGGTCATTGATTCAGTGA | 4.11 | 4.14 | 3.31 | 0.216 |  | 3.13 | 0.124 | 1.38 | 3.36
CCGAGTAGGTTACGTGGGGGCATTCAGTGCGAAT | 2.1 | 2.87 | 2.05 | 1.44 | 2.12 |  | 1.09 | 2.85 | 
ACTAGTAGGTCAGCTGAGGTCACACACAATTCGG | 5.47 | 6.45 | 7.1 | 2.43 | 6.29 |  | 5.63 | 5.23 | 
CTCGAAAGGTCAGTTGAGGTGAGTATACGGATAA | 4.91 | 6.7 | 7.89 | 2.56 | 5.93 |  | 1.63 | 1.63 | 
CGAACTAGGTAAAGGACAGTGAATCTCCGCACGC | 0.899 | 0.243 | 0.583 | 0.0169 | 0.286 |  | -0.0591 | -0.21 | 
TAGCCTAGGTTATGCGGGCCAGTATAGTGTCGGC | 0.219 | -0.108 | 0.272 | -0.93 | 0.14 |  | -0.669 | -0.934 | -0.0997
CGTCAAAGTTCACCTAAGGTAACGTAAAGCACGC | 4.45 | 5.95 | 6.36 | 4.67 | 5.09 |  | 3.11 | 4.19 | 
CGTCCAAGGTCAGAGAGGTCATTGAATGCCGAGT | 5.86 | 6.66 | 6.96 | 3.6 | 6.75 |  | 3.35 | 7.43 | 
CCTTACGGGTCACTCAAGGTTATAGCATCGGAGT | 3.55 | 4.9 | 4.38 | 2.01 | 5.23 |  | 1.01 | 1.75 | 
TATTGTAGATCAAAGGTTAAGAAAGCCGAAGCCT | 1.38 | 2.06 | 1.28 | -0.592 |  | 1.37 | -0.344 | 0.214 | 1.54
TCTCGGATGACACGAAAGGTCAGAGCTCGACATC | 4.3 | 4.19 | 3.99 | 1.08 |  | 2.79 | 0.526 | 0.594 | 2.94
CGTCCAAGGTCAATGCTAGGTCACTGAAAGCATT | 5.18 | 7.94 | 6.93 | 3.59 | 5.56 |  | 3.87 | 3.43 | 
CCTAGCAGGCCAATCGGGGTCACTCAAGGCTTGA | 3.66 | 4.43 | 3.43 | 1.12 | 6.01 |  | 2.35 | 4 | 
GCTTACGGGTCAAAGGTTACAGCATGAATAGAAT | 3.57 | 7.1 | 5.1 | 2.74 |  | 3.93 | 0.157 | 1.75 | 5.69
ACTAGGTGGTCAGCTGAGGTCACACACAATTCGG | 4.47 | 4.04 | 4.46 | 0.949 | 4.06 |  | 5.08 | 2.8 | 4.54
ATATGTAGGTTAGAGTCATTCAGAAAGTAGGGAA | 0.746 | 0.752 | 0.891 | 0.428 | 0.703 |  | 0.254 | 0.387 | 
CAAACTAGGTCACCGTAAGGTCAAAGTCCGCATG | 5.88 | 8.26 | 7.64 | 2.47 | 6.67 |  | 5.45 | 4.19 | 
CGTCCAAGGTCAGTGAGGTCAGTGAATGCCGAGT | 5.33 | 5.76 | 6.56 | 3.28 | 4.61 |  | 4.36 | 5.33 | 

Sequence | PBM binding z-score [1] | PBM binding z-score [2] | PBM binding z-score [3] | PBM binding z-score [4] | PBM binding z-score [5] | PBM binding z-score [6] | PBM binding z-score [7] | PBM binding z-score [8] | PBM binding z-score [9]
TGAATGAGGTCAAAGATCAGGGAACGTGGCGTCG | 3.65 | 6.3 | 6.16 | 4.12 |  | 4.33 | 3.06 | 4.68 | 5.6
CAAACTAGGTCACCGGAAGGTCAAAGTTCGCATG | 5.7 | 8.56 | 7.83 | 2.41 |  | 4.59 | 3 | 4.52 | 6.38
ACTAGTGGGTCAGCTGAGGTCACACACAATTCGG | 5.07 | 5.77 | 6.44 | 1.74 | 5.48 |  | 4.71 | 4.55 | 
TCTAGTAGGTCACGGAGGTCACACACGACGGGTA | 4.79 | 7.29 | 7.88 | 2.43 | 7.26 |  | 3.15 | 4.8 | 
CCTACTGGGCCACGTAAGGTCATTGATTCAGTGA | 3.87 | 3.33 | 3.01 | 0.502 | 3.33 |  | 4.46 | 2.84 | 
CTCGAAAGGGCGTGCTCAGGTGAGTATACCAAAC | 0.741 | 0.917 | 0.829 | 0.316 |  | 2.23 | 0.261 | -0.046 | -0.0475
CAACCTAGGTCACGAAAGGTCAAAGTCGAATGAC | 6.02 | 7.91 | 8.53 | 2.31 | 8.43 |  | 2.77 | 3.44 | 
TCGAGTAGGTTACGGGGTCATTCAGGGATGAAGA | 3.99 | 5.96 | 4.05 | 2.36 | 7.78 |  | 2.5 | 5.89 | 6.34
CCGAGTAGGTTACGAGGAGGCATTCAGTGCGAAT | -0.00242 | 0.333 | 0.522 | 0.082 | 0.427 |  | -0.82 | -0.434 | 
GCATATAGGTAATTCAAGGTGAAAGTCCGATTGT | 0.847 | 0.546 | 0.26 | 0.583 | 0.756 |  | 1.67 | 0.292 | 
CCTACGGGGCCAAAGGTCATTGATTCCAATGCTC | 4.5 | 6.59 | 5.24 | 1.86 |  | 3.78 | 0.564 | 2.99 | 5.3
CCGAGTAGGTTACGAGGCGGCATTCAGTGCGAAT | 0.155 | 0.238 | 0.173 | 0.159 | 0.329 |  | -0.252 | -0.284 | 
GATACAGGGTGAGCTAGAGGCCAGAGTATGGAAA | 0.626 | 2.08 | 0.586 | -0.965 | 0.342 |  | -0.562 | -0.731 | 
GCTAGTTTGTCAGTAAAAGGTCACACACCGGTCG | 5.18 | 5.07 | 4.23 | 1.18 |  | 3.6 | 1.61 | 2.4 | 3.95
TTACCAAGGTGACCTGAGGTCGTTGATCCAACTC | 3.13 | 3.18 | 2.35 | 0.664 | 3.64 |  | 3.94 | 3.65 | 
CCTACTGGGCCATCAGGTGATTGATATCAACGTT | -0.117 | 0.0131 | 0.41 | -0.814 | -0.272 |  | 0.389 | -0.474 | 
TTACCAAGGTCAGCTGAGGTCGTTGATCCAACTC | 4.61 | 5.52 | 6.14 | 2.79 | 4.69 |  | 3.51 | 4.14 | 
CTTAGTTGGTCAAGGTCACACACGCTATAGGTAC | 4.53 | 4.9 | 5.2 | 2.05 |  | 4.43 | 4.65 | 3.96 | 4.52

Reference: the supplement of paper PMC6555819
